hNpr1 antagonist = antagonists of human natriuretic peptide receptor Npr1 | P16066 | HEK293 hNpr1 GloSensor cGMP, ANP-stimulated luminescence | Potency, µM (top dose mostly 46.3 µM), for the others: at the highest dose activity change, negative = inhibition, actives largely listed as inhibitors | hit rate 1.6% among 76,000; calls by dose curve; also: nearly all actives have a fitted effect of over 60% in size
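Compound pre-incubated 30 min at room temperature on GloSensor-loaded HEK293 cells stably carrying hNpr1 and the pGS-40F cGMP biosensor. Stimulation uses hNppA at 0.1 nM final; luminescence is taken at baseline and 20 min post-agonist.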
HEK cytotox = kills HEK 293 cells; HEK 293 viability, ATP luminescence (CellTiter-Glo), 48-72 h; Potency, µM (highest dose often 115 µM), without a hit: top-dose activity change, negative = cytotoxicity, hits mostly inhibitors; hit rate 6.6% among 94,000; also: nearly all actives have a fitted effect of over 60% in size
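Pintool-delivered compounds were incubated with HEK 293 cells (250 cells/well) at 37 degree Celsius for 48 or 72 hr. ATP-dependent luminescence (CellTiter-Glo) then reported remaining viable cells.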
FLuc inh = inhibitors of firefly (Photinus pyralis) luciferase; P08659; purified P. pyralis luciferase, luminescence, biochemical; Potency, µM (titrated, usually from 115 µM), hits mostly inhibitors; hit rate 2.5% among 76,000; AID 1347043; also: nearly all actives have a fitted effect of over 65% in size
Target sequence (P08659 whole entry, looked up): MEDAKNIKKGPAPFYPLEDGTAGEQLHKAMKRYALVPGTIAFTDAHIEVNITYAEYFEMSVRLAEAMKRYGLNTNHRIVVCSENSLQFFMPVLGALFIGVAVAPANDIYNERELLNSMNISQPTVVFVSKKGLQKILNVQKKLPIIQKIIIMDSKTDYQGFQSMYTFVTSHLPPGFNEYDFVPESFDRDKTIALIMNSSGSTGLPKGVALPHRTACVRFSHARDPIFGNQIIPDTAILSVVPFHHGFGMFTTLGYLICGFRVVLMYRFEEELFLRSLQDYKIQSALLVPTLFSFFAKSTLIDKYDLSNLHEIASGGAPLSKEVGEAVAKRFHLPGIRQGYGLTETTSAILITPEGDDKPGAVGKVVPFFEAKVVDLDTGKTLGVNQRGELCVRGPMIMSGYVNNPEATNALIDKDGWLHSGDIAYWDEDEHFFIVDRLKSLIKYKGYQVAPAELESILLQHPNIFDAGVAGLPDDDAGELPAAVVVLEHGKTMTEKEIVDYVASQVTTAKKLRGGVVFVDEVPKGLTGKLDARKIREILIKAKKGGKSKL
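Purified P. pyralis luciferase (10nM final) in 50mM Tris acetate pH 7.5, 10mM Mg acetate, 0.01% Tween-20, 0.05% BSA with 10uM D-luciferin and 10uM ATP. Compounds titrated qHTS. Luminescence imaged on CCD.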
3T3 cytotox = NIH 3T3 cell cytotoxicity; NIH 3T3 viability, CellTiter-Glo ATP luminescence, 48-72 h; Potency, µM (doses to about 96.7 µM), inactives show at the highest dose activity change, negative = cytotoxicity, most hits filed as inhibitors; hit rate 4.3% among 94,000; AID 1345082; also: nearly all actives have a fitted effect of over 55% in size
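NIH 3T3 cells at 400 cells/well received 23 nL of compound by pintool and were incubated 48 or 72 h at 37 °C. Viability was read as ATP-coupled CellTiter-Glo luminescence.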
An asterisk follows results filed as active; i = inactive; ? = inconclusive; · = no result given; ! = not confirmed by another sample; [ ] = dose if it differs, or a comment. In the library only some 11% were active in any assay of this set; here they are far more common. Unless noted, calls follow the shape of the dose curve; as a rule, active = well fitted curve in the direction sought with a large enough effect; inconclusive = small, poorly fitted or top-dose-only effect, or another doubt; inactive = no such curve, though single readings can be large; an effect the other way counts as inactive or inconclusive. % is scaled to controls: 0 for no effect and ±100 for the full control effect; potency is read from the fitted curve at half-maximal effect.

SMILES	hNpr1 antagonist	HEK cytotox	FLuc inh	3T3 cytotox
CC(C)(C)CN1CCOC[C@H]1c1ncc(-c2ccccc2)[nH]1	-12%[70.6 µM]	79µM*	i	?
O=C(NCC1CCN(c2cc(-c3ccccc3)[nH]n2)CC1)c1ccc2nc[nH]c2c1	-2%	3%	?	?
OCC1CN(c2ncccn2)CC12CCN(Cc1ccc3cc[nH]c3c1)CC2 (stereo unspecified)	6%	-14%	i	2%
Cc1nc(CCC(=O)N2CCn3nc(C(=O)Nc4ccccc4)cc3C2)n[nH]1	-1%	-23%	28µM*	-7%
CN1CCN(c2ccc3ncc(Nc4ccc(F)cc4)n3n2)CC1	1%[70.6 µM]	112µM*	i	100µM*
O=C(c1ccnc(-c2ccccc2-c2ccccc2)c1)N1CCCC1	1%	?	i	35µM*
O=C(Cc1ccc(Cl)cc1)N1CCCN(c2cc(-c3ccccc3)[nH]n2)CC1	-14%	?	i	?
COc1ccccc1NC(=O)O[C@H]1COCCN(c2nc3ccccc3s2)C1	-8%[70.6 µM]	?	i	?
CCNc1cc(N2CCC(CCC(=O)NCC3CC3)CC2)ncn1	-4%	?	i	-5%
Clc1ccccc1Nc1cnc2ccc(N3CCOCC3)nn12	?	?	i	?
CN1CC(=O)N(C2CCC2)Cc2c1ncnc2N1CCC(c2ccccc2)CC1	0%	45µM*	i	?
COCC(=O)Nc1ccc(-c2noc([C@@H]3CCCN3CC(C)(C)C)n2)cn1	-21%[70.6 µM]	100µM*	i	?
CC(C)c1nc2c(c(-c3ccc(Cl)cc3)n1)CCN(Cc1ccc(F)cc1)CC2	·	40µM*	·	?
Cc1cc(CNC(=O)c2cc(-c3ccccc3C)cc3c2OCCN3C)no1	-7%[70.6 µM]	?	i	?
CC(=O)N(C)Cc1ccc(-c2ccccc2)cc1	0%[70.6 µM]	?	?	-24%[138 µM]
COc1ccc(C(=O)N2CCN3C(=O)c4cc(-c5ccc(Cl)cc5)ccc4NC(=O)[C@@H]3C2)cc1	-24%	32µM*	i	28µM*
CCc1[nH]c2c(CNC(=O)c3c(C)cc(C)n(C)c3=O)cc(F)cc2c1C	-1%	-1%	i	-7%
O=C(Nc1cc(-c2ccncc2)nn1-c1ccccc1)c1ccc(Cl)cc1	·	79µM*	·	?
Cc1ccc(C(=O)N2CCC(n3cc(-c4nc(-c5ccccc5)no4)nn3)CC2)cc1	-21%	?	i	-17%
c1cc(Cn2ccc3c(N4CCOCC4)nc(-c4cncnc4)cc32)ccn1	-2%[70.6 µM]	?	i	10µM*
CC1(CCCCc2ccccc2)COc2ccc(C(=O)NC3CCC(O)CC3)cc2N1 (stereo unspecified)	-5%[70.6 µM]	71µM*	i	79µM*
FC(F)(F)Oc1ccc(Nc2cnc3ccc(N4CCOCC4)nn23)cc1	-5%[70.6 µM]	50µM*	i	?
Cc1ccc(NC(=O)N2CCc3c(C(=O)N(C)C)cccc32)cc1	-1%	2%	16µM*	?
CC1=C[C@@H](CNCc2ccc(Cl)cc2)[C@H](C(C)C)C[C@H]1Cc1nnc(-c2cncn2C)o1	-12%	79µM*	i	40µM*
O=C(NC1CCOC1)C1CCN(c2nccc(Nc3ccccc3F)n2)CC1 (stereo unspecified)	·	-20%	·	-21%
SMILES	hNpr1 antagonist	HEK cytotox	FLuc inh	3T3 cytotox
O=C(Cn1ccc2ccccc2c1=O)N1CCCOC(Cn2cccn2)C1 (stereo unspecified)	3%	-5%	i	2%
CN(C)C(=O)c1cc(-c2ccccc2F)nc2c1cnn2C	·	-21%[172 µM]	·	?
O=S(=O)(c1ccc2c(c1)OCCO2)N1CC[C@@H]2COCCN(Cc3cccnc3)[C@@H]2C1	-17%	?	i	?
CC1(C)[C@H]2CC[C@@H](CNC(=O)N3CCCC3)[C@@H]1C2	-7%[70.6 µM]	63µM*	i	?
O=c1c2nc(-c3cccc(O)c3)ccc2ncn1Cc1ccccn1	-2%[70.6 µM]	-19%[172 µM]	i	20µM*
COc1cccc(-c2cc(C(=O)NCc3cccs3)c3cnn(C)c3n2)c1	·	?	·	25µM*!
CC(c1cccs1)N(C)Cc1cccc2ccccc12 (stereo unspecified)	19%[70.6 µM]	112µM*	?	?
COc1cccc(-c2cc(C(=O)NCc3ccc(C(F)(F)F)cc3)c3cnn(C)c3n2)c1	·	-8%	·	-11%
c1ccc2cc(-c3noc([C@@H]4Cc5nc[nH]c5CN4CC4CCCCC4)n3)ccc2c1	-17%[70.6 µM]	71µM*	?	50µM*
Cc1nn2c(c1-c1ccccc1OCc1ccccc1)N(C(=O)c1cccnc1)CCC2	3%[70.6 µM]	-7%[172 µM]	i	?
c1cn(-c2ccc(-c3nc(C4CCOC4)no3)cc2)cn1 (stereo unspecified)	-1%	-4%	i	-20%
O=C(N[C@@H]1CN(C(=O)Nc2cccc(C(F)(F)F)c2)CCC[C@H]1O)c1ccc(OCc2ccccc2)cc1	2%	32µM*	i	40µM*
Cc1cc(C)c(CNC(=O)c2cc(-c3ccccc3F)cc3c2OCCN3C)c(=O)[nH]1	-18%[70.6 µM]	71µM*	i	50µM*
CC(Cc1ccc2c(c1)OCO2)CN1CCC(CO)(CN2CCCC2)CC1 (stereo unspecified)	-11%	?	i	40µM*
O=C(c1ccccc1F)N1CCC(C(=O)N2CCC(N3CCCC3=O)CC2)CC1	·	i	·	-3%
O=C(N[C@H]1CO[C@H]2[C@@H]1OC[C@@H]2Nc1nccc(-c2ccc(-c3ccccc3)cc2)n1)c1ccccc1	?	10µM*	i	?
Cc1cc(C)cc(-c2ccc(CN3CCCC3C(=O)NCc3cccnc3)cc2)c1 (stereo unspecified)	·	50µM*	·	?
COc1ccc(OC)c(S(=O)(=O)N2CCC(c3nc(-c4cccn4C)no3)CC2)c1	·	40µM*	·	?
Cc1cnc(CCNC(=O)Cn2c(=O)oc3ccccc32)n1C1CCC1	-2%	-3%	i	-16%
Cc1nc(-c2ccc(OC3CCN(C(=O)c4nn(C)c5ccccc45)C3)cc2)no1 (stereo unspecified)	-21%	45µM*	i	?
COCc1ccc2c(c1)c(OC(C)(C)C(=O)NCc1cnccn1)nn2Cc1ccccc1	4%	?	i	40µM*

Assay outcomes: PubChem BioAssay, National Center for Advancing Translational Sciences (NCATS)
